# High-throughput results: PubChem, National Center for Advancing Translational Sciences (NCATS)
# NS1 inh: blocks influenza NS1 protein function | Potency, µM (titrated, usually from 46.1 µM), for inactives: at the top dose activity, positive = more growth | 0.4% of 270,000 active; calls by dose curve; also: actives are rising curves; nearly all actives have a fitted effect of over 50% in size
#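 Growth recovery, yeast-based: influenza A NS1 expressed in S. cerevisiae causes slow growth, and suppressors are detected by OD600. The parent strain without NS1 is used as positive control.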
# SARS PLpro yeast: blocks SARS-CoV papain-like protease in a yeast assay. S. cerevisiae expressing SARS-CoV PLpro, growth rescue. Potency, µM (doses to about 32.9 µM), inactives show at the top dose activity, positive = growth rescue, actives largely listed as activators. 0.19% of 330,000 active. AID 485353; calls by dose curve; also: 0% is about no effect; nearly all actives have a fitted effect of over 55% in size
# Pf growth 48h: P. falciparum growth inhibition at 48 hours (one generation) | Potency, µM (highest dose often 28.7 µM), inactives show top-dose activity change, negative = inhibition, actives largely listed as inhibitors | P. falciparum luciferase growth in erythrocytes, 48 h | AID 504832 | 5.9% of 310,000 active; also: % is scaled to controls: 0 for no effect and ±100 for the full control effect
#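 Parasite viability was followed by luminescence of a genomically integrated firefly luciferase. Cultures held 0.1% parasitemia at 2% hematocrit (final), incubated under 5% CO2 at 37 C.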
# Pf growth 96h: inhibits malaria parasite growth, 96 h; Potency, µM (top dose mostly 28.7 µM), inactives show top-dose activity change, negative = inhibition, usual class: inhibitors; P. falciparum luciferase reporter growth, 96 h; 6.9% of 320,000 active; AID 504834; also: % is scaled to controls: 0 for no effect and ±100 for the full control effect
#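 Compounds incubated with erythrocytes infected by luciferase-expressing P. falciparum (2% hematocrit, 0.05% parasitemia final) for 96 hours, 37 C in 5% CO2. Growth inhibition scored as decreased luciferase luminescence.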
# An asterisk follows results filed as active; ? = inconclusive; nt = no result given; [ ] = remark or other dose. An excerpt weighted towards active compounds, which were near 10% of everything screened. Unless noted, calls follow the shape of the dose curve; as a rule, active = well fitted inhibition curve with a large enough effect; inconclusive = small, poorly fitted or top-dose-only effect, or another doubt; inactive = no such curve, though single readings can be large or run the other way. Potency is read from the fitted curve at half-maximal effect.
SMILES,NS1 inh,SARS PLpro yeast,Pf growth 48h,Pf growth 96h
Cc1nc2ccccn2c1C(=O)N=Nc1c(O)n(CCC(C)C)c2ccccc12,9%,-2%,?,?
Cc1nn(-c2ccccc2)c(N2CCCC2)c1/C=N/Nc1ccc(S(=O)(=O)Nc2ccccc2)cc1[N+](=O)[O-],18%,1%,3.3µM*,?
COc1ccc(C)cc1NC(=O)CN(C)C1CCCCC1,12%,0%,?,?
Cc1ccc(C=Nc2ccc(N(C)C)cc2)o1,3%,-10%,?,0.93µM*
CC(=O)N(c1ccccc1)c1nc(C)cc(C)c1C#N,-6%,12%,-2%,3%
COc1ccc(C2=NN(C(=O)CCC(=O)O)C(c3ccc(F)cc3)C2)cc1 (stereo unspecified),20%,2%,-25%,15µM*
COc1cnc(-c2ccccn2)nc1Oc1ccc(Cl)c2ccccc12,-69%,-14%,2.1µM*,6.6µM*
COc1cccc(OC)c1-c1nn2c(-c3cc(-c4ccccc4)n[nH]3)nnc2s1,6%,-6%,2.1µM*,-21%
Cc1ccc(-n2c(O)c(/C=C3/C(c4ccccc4)=Nc4ccccc43)c(=O)[nH]c2=O)cc1,-26%,-66%,8.3µM*,7.4µM*
CCOC(=O)c1cnc(-n2nc(C)cc2C)nc1Oc1ccc(C#N)cc1,6%,-4%,94%,6%
CCOC(=O)N1CCN(C(=O)C2CCCN(c3ncnc4c3nc3n4CCCCC3)C2)CC1 (stereo unspecified),-7%,-3%,-25%,?
COc1cc2c3cc1Oc1cc(ccc1O)C[C@@H]1c4c(cc(OC)c(O)c4Oc4ccc(cc4)C[C@H]3N(C)CC2)CCN1C,3%,-9%,2.1µM*,1.7µM*
COc1ccc(NC(=O)CSc2nc3ccc(OC)cc3[nH]2)cc1,7%,-1%,3%,34%
CCOC(=O)c1cc2c(=O)n3cccc(C)c3nc2n(CC(C)C)c1=NC(=O)c1ccco1,2%,1%,?,3.7µM*
C=CCn1c(=NC(=O)c2ccc(S(=O)(=O)N3CCc4ccccc4C3)cc2)sc2cc(S(N)(=O)=O)ccc21,12%,9%,-24%,?
C=CCN(C(=O)CNC(=O)c1ccco1)C(C(=O)NC1CCCC1)c1ccc(OC)cc1 (stereo unspecified),2%,1%,-6%,-2%
CCc1oc2ccccc2c1C(=O)c1cc(I)c(O)c(I)c1,nt,nt,-15%,1.9µM*
CN(C)S(=O)(=O)c1ccc(C(=O)Nc2ccccc2C(=O)O)cc1,-6%,-29%,-12%,13µM*
Cn1c(N)c(C(=O)COC(=O)c2ccc(-c3ccccc3)cc2)c(=O)n(C)c1=O,nt,1%,nt,nt
Cc1cc(OCC(=O)Nc2sc3c(c2C#N)CC(C)(C)NC3(C)C)c(C(C)C)cc1Cl,5%,6%,13µM*,7.4µM*
CCCOc1ccc(C(=O)NNC(=S)NC(=O)CC)cc1,-169%,-6%,?,15µM*
C/C=C(\C)C(=O)NCCN1C2=NC[C@@H](Cc3ccccc3)N2C[C@H]1Cc1ccc(O)cc1,-1%,-1%,31%,17%
COc1ccccc1Nc1ncc(C(=O)N2CCN(Cc3ccc(OC)c(OC)c3OC)CC2)c2ccccc12,nt,-6%,?,?
COCCCNC(=O)CN(c1cc(C(F)(F)F)ccc1Cl)S(C)(=O)=O,9%,0%,18%,2%
Cc1nnc(SCC(=O)Nc2cc(S(C)(=O)=O)ccc2Cl)n1Cc1ccccc1,20%,4%,-19%,?
SMILES,NS1 inh,SARS PLpro yeast,Pf growth 48h,Pf growth 96h
Cc1csc(NC(=O)CSc2nnc(-c3cccs3)n2C)n1,2%,6%,-28%,-8%
COc1cc(CN2CCC(CO)(CCOc3ccccc3)CC2)cc(OC)c1,-4%,-1%,12µM*,12µM*
Cc1cc(C(=O)CSc2nnc(-c3ccco3)o2)c(C)n1Cc1ccco1,2%,-4%,-11%,?
CCc1cccc(NC(=O)Cn2cccc2)c1,-11%,6%,72%,4.7µM*
Nc1nc(Nc2ccccc2)nc(NCc2ccco2)c1[N+](=O)[O-],-17%,-6%,?,?
COc1ccc(NC(=O)N2C3CCCC2CC(NC(=O)c2ccccc2)C3)cc1 (stereo unspecified),-5%,0%,-6%,0%
COc1cc(CN(C)c2ccc(S(=O)(=O)N3CCCC3)cn2)ccc1OC(F)F,nt,5%,15µM*,?
CC(C)C12CN3CC(C(C)C)(CN(C1)C3c1ccc([N+](=O)[O-])o1)C2=O (stereo unspecified),3%,-4%,2.1µM*,28%
Cn1cnc([N+](=O)[O-])c1[Se]c1nc(N)nc2c1ncn2[C@@H]1O[C@@H](CO)[C@H](O)[C@@H]1O,-3%,nt,nt,nt
O=C(CNC(=O)c1ccccc1F)N/N=C/c1cc(Br)ccc1OC(=O)/C=C/c1ccco1,30%,-8%,10µM*,?
Cc1ccc(C(=O)CSc2nn3c(=O)c(C(C)(C)C)nnc3s2)cc1,20%,10%,-4%,?
Cc1ccc(C(C)C)cc1OCC(=O)Nc1ccc(-n2cnnn2)cc1,nt,-7%,17%,?
COc1cc2c(cc1OC)CN(C(=O)CN1CCN(S(=O)(=O)c3ccc(C)c(C)c3)CC1)CC2,-9%,-3%,?,13µM*
COc1ccc(OC)c(NC(=O)CSc2nnc(Cc3cccn3C)n2-c2ccc(F)cc2)c1,-16%,-11%,13µM*,-13%
NC(=O)c1ccc(N2CCN(S(=O)(=O)c3ccccc3)CC2)c([N+](=O)[O-])c1,nt,1%,?,35%
O=[N+]([O-])c1ccc(S(=O)(=O)Nc2nnc(C3CCCCC3)s2)cc1,-35%,-4%,6%,22%
CCN(CC)S(=O)(=O)c1ccc(=O)n(CC(=O)N2CCCc3cc(C)ccc32)c1,nt,1%[6.58 µM],?,?
CCCCCN(C(=O)CCC(=O)OCC(=O)N1CCC(C)CC1)c1c(N)n(CCCC)c(=O)[nH]c1=O,nt,-7%,15%,45%
Cc1ccc(C(=O)NCc2ccc(Cl)cc2)cc1S(=O)(=O)N1CCCCC1,nt,-1%,?,?
C=CCn1c(O)c(N=NC(=O)OCC)c2ccccc21,-9%,-6%,22%,30%
CC1CCc2c(sc3nc(C(C)(C)C)nc(N4CCN(C(=O)CCl)CC4)c23)C1 (stereo unspecified),-89%,-8%,-56%,6.6µM*
COc1ccc(-n2c(Cc3cccn3C)nnc2SCC(=O)Nc2cccc(OC)c2)cc1,-3%,-20%,?,17%
COc1ccc(-n2c(Cc3cccn3C)nnc2SCC(=O)Nc2cccc(C)c2C)cc1,?,18%,?,?
CCN(CC)CCCNC(=O)c1cn(-c2cccc(OC)c2)c(=O)c2ccccc12,-1%,2%,6%,-12%
Cc1ccccc1OCC(=O)Nc1ccc(N2CCN(C(=O)c3ccco3)CC2)cc1,-12%,-8%,?,5%
COc1cc(OC)c(C2=NOC(C(=O)N3CCCc4ccccc43)C2)cc1Cl (stereo unspecified),-3%,-2%,nt,8.3µM*
CC(C)(C)N(NC(=O)Nc1ccc(F)cc1)C(=O)c1ccccc1,-1%,-10%,0%,?
Cc1ccc2nc(Nc3nc(C)cc(C(F)(F)F)n3)nc(C)c2c1,4%,4%,?,5.2µM*
COc1cc(-c2nn3c(-c4ccccn4)nnc3s2)cc(OC)c1OC,3%,-2%,20%,-10%
O=C(Nc1ccnn1C1CCN(Cc2cc3ccccc3[nH]2)CC1)C1CCOC1 (stereo unspecified),1%,-1%,-14%,5.2µM*
